Assay results published in the OligoGym collection.

Each sequence was assayed against APLNR (assay: pooled miR-30 sensor sort-seq; sequence = guide strand). Settings: shRNA.
Further: reference of the scale not given here.

Q: TTTTACTGCGTCCAGACTCAGG was tested. Which sensor-assay potency score (higher = more potent) did it give?
A: -1.25

Q: For TTCTCGTGCATCTGTTCTCCAC, which sensor-assay potency score (higher = more potent) is on record?
A: -0.937

Q: For TTGACGTAGCTGATGCAGGTGC, which sensor-assay potency score (higher = more potent) is on record?
A: 0.046

Q: Which sensor-assay potency score (higher = more potent) does the source give for TTTGAGGACAGCTCTGGGCAGA here?
A: -0.516

Q: How did the sensor-assay potency score (higher = more potent) turn out when TACAGCGTCTTCACCAGGTGGT was run?
A: 0.0282

Q: With TAATTATCTGCTGACACACAGC as the sequence, how does the sensor-assay potency score (higher = more potent) read?
A: -0.776

Q: AAACACGGTCCAGAGCACCAGA was tested. Which sensor-assay potency score (higher = more potent) did it give?
A: -0.76

Q: How did the sensor-assay potency score (higher = more potent) turn out when TAACAGGTCAGCATGATGGTGA was run?
A: 0.0238

These sequences were tested against APOA1 in the same assay as above. Settings: shRNA.

Q: TTAGGTTTAGCTGTTTTCCCAA was tested. Which sensor-assay potency score (higher = more potent) did it give?
A: 0.243

Q: With TTGGAGCTCTGCGCGCAGCGGC as the sequence, how does the sensor-assay potency score (higher = more potent) read?
A: -1.17

Q: With TGTCTTTGAGCACATCCACGTA as the sequence, how does the sensor-assay potency score (higher = more potent) read?
A: -1.2

Q: Which sensor-assay potency score (higher = more potent) does the source give for TTGTCAAGGAGCTTTAGGTTTA here?
A: -0.808

Q: For TCTTGCTGCCAGAAATGCCGAG, which sensor-assay potency score (higher = more potent) is on record?
A: -0.701

Q: How did the sensor-assay potency score (higher = more potent) turn out when TTGAGCACATCCACGTACACAG was run?
A: -0.115

Q: For TCGCGCAGCTTGCTGAAGGTGG, which sensor-assay potency score (higher = more potent) is on record?
A: -0.684

Q: How did the sensor-assay potency score (higher = more potent) turn out when TTAGCTGTTTTCCCAAGGCGGA was run?
A: -1.3

Q: TGGGACACATAGTCTCTGCCGC was tested. Which sensor-assay potency score (higher = more potent) did it give?
A: -0.692

Q: With TAGGTTTAGCTGTTTTCCCAAG as the sequence, how does the sensor-assay potency score (higher = more potent) read?
A: -1.2

Q: For AACTGGGACACATAGTCTCTGC, which sensor-assay potency score (higher = more potent) is on record?
A: -0.955

Q: TTCTCTTGCAGCTCGTGCAGCT was tested. Which sensor-assay potency score (higher = more potent) did it give?
A: -0.213

Q: For TAGAGCTCCATCTCCTCCTGCC, which sensor-assay potency score (higher = more potent) is on record?
A: 0.375

Q: Which sensor-assay potency score (higher = more potent) does the source give for TTGGCCTTCTCGCTGAGCGTGC here?
A: -0.4

Q: Which sensor-assay potency score (higher = more potent) does the source give for TAGCTGTTTTCCCAAGGCGGAG here?
A: -1.51

Q: Which sensor-assay potency score (higher = more potent) does the source give for TTTGAGCACATCCACGTACACA here?
A: -1.01

Q: TTGCAGCTCGTGCAGCTTCTGG was tested. Which sensor-assay potency score (higher = more potent) did it give?
A: -1.14

Q: TTCTTCTGGAAGTCGTCCAGGT was tested. Which sensor-assay potency score (higher = more potent) did it give?
A: -0.431

Q: TACTCGGCCAGTCTGGCGCCGC was tested. Which sensor-assay potency score (higher = more potent) did it give?
A: -0.96

Q: How did the sensor-assay potency score (higher = more potent) turn out when TTTAGCTGTTTTCCCAAGGCGG was run?
A: -0.584

Q: TCAGCTTCTCTTGCAGCTCGTG was tested. Which sensor-assay potency score (higher = more potent) did it give?
A: -1.07

These sequences were tested against APOA4 in the same assay as above. Settings: shRNA.

Q: Which sensor-assay potency score (higher = more potent) does the source give for TTCTTCTGCAGGTCACCTGCGT here?
A: -0.176

Q: With TCTTTCTCCTTGAAGGTGCTGA as the sequence, how does the sensor-assay potency score (higher = more potent) read?
A: 0.0406

Q: How did the sensor-assay potency score (higher = more potent) turn out when TTCTGGTCGATCTTGGCCTTGA was run?
A: -0.621

Q: With TCGGAACTCCTCCACCTGCTGG as the sequence, how does the sensor-assay potency score (higher = more potent) read?
A: -1.28

Q: How did the sensor-assay potency score (higher = more potent) turn out when TCTTCTGCAGGTCACCTGCGTA was run?
A: -1.37

Q: TTGAGCTCCTCCACGTTCTGGT was tested. Which sensor-assay potency score (higher = more potent) did it give?
A: 0.494

Q: With TGAAGTAGTCCCACATCACCGT as the sequence, how does the sensor-assay potency score (higher = more potent) read?
A: -0.0577

Q: Which sensor-assay potency score (higher = more potent) does the source give for AAGTAGTCCCACATCACCGTGG here?
A: -0.243

Q: TCCACGTTCTGGTCGATCTTGG was tested. Which sensor-assay potency score (higher = more potent) did it give?
A: -1.41

Q: Which sensor-assay potency score (higher = more potent) does the source give for TTCTCCTTGAAGGTGCTGAAGA here?
A: -1.33

Q: TTCTTCATCTGGAAGGTCAGGC was tested. Which sensor-assay potency score (higher = more potent) did it give?
A: 0.31
